Screening data deposited in PubChem BioAssay by National Center for Advancing Translational Sciences (NCATS).
Rows were chosen to be rich in hits. Some 3% of all compounds tested hit in one or more screens of this group.
DRD3 agonist = D3 dopamine receptor (human) agonism; P35462; D3R DiscoveRx beta-arrestin cells, luminescence, 90 min; max activation, %; hit rate 0.58% among 410,000; AID 652048; in the data active = max activation above about 30%; also: 0% is about no effect
Target sequence (P35462 whole entry, looked up): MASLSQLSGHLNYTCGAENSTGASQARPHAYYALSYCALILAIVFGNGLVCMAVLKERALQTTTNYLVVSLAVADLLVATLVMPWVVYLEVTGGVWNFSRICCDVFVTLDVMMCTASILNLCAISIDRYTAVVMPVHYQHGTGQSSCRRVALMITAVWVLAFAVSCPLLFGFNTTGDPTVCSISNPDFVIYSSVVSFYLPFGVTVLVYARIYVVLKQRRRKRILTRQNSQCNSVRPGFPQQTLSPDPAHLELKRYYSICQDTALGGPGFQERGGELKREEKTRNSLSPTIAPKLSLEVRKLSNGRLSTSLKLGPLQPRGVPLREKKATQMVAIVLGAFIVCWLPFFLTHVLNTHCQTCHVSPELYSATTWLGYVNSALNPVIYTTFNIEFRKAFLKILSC
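Cells at 1500/well, incubated overnight, then treated with pinned compounds (dopamine as control) for 90 min at 37 degrees C. DiscoveRx reagent added for 30 - 60 minutes at room temperature; luminescence read.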
D3 antag = blocks the human D3 dopamine receptor. hit rate 2.5% among 360,000. P35462. AID 652054. max response, negative = inhibition, %. D3R cells, DiscoveRx beta-arrestin luminescence, antagonist mode; active compounds read low; in the data active = max response below about -50%; inconclusive = no clear call, values can overlap the other calls; also: % is scaled to controls: 0 for no effect and ±100 for the full control effect
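Cells expressing the human receptor were seeded at 1500 cells/well, incubated overnight at 37 degrees C in 5% CO2, then exposed to library compounds with dopamine controls for 90 minutes at 37 degrees C before luminescent detection.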
Glioma ERSR ind = induces the endoplasmic reticulum stress response in human glioma cells; U87-MG GRP78 promoter luciferase reporter, 16 h; hit rate 0.02% among 420,000; Potency, µM, for inactives: at the highest dose activation, hits mostly activators; AID 602332; also: potency is read from the fitted curve at half-maximal effect; series mostly up to about 76 µM; % of control where 0% means no effect; nearly all actives have a fitted effect of over 35% in size
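ERSR induction read as luciferase luminescence (Bright-Glo, 10 min at room temperature) in stably transfected human U87-MG glioma cells exposed to compounds for 16 h, using GRP78 as sensor.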
Nrf2 ARE act = activators of Nrf2 (ARE) signaling. hit rate 0.31% among 410,000. AREc32 ARE-luciferase reporter (MCF7-derived line), luminescence, 24 h. Potency, µM (top dose mostly 46.1 µM), for the others: top-dose activation, most hits filed as activators. AID 624171; also: potency is read from the fitted curve at half-maximal effect; % of control where 0% means no effect; nearly all actives have a fitted effect of over 65% in size
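Steps: seed AREc32_Fluc cells (1000/well, 5% FBS OPTI-MEM); incubate overnight at 37 deg C; add 23 nL compound; incubate 24 hr; add Steady-Glo; hold 30 min RT; read luminescence.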
Active calls of the source: *; ? = inconclusive; · = no result given. Unless noted, calls follow the shape of the dose curve; as a rule, active = well fitted curve in the direction sought with a large enough effect; inconclusive = small, poorly fitted or top-dose-only effect, or another doubt; inactive = no such curve, though single readings can be large; an effect the other way counts as inactive or inconclusive.

SMILES | DRD3 agonist | D3 antag | Glioma ERSR ind | Nrf2 ARE act
CCn1c(CSc2nc3ccccc3s2)n[nH]c1=S | -1 | -53* | -2% | -1%
CSCC[C@H](NC(=O)[C@H](CCCNC(=N)N)NC(=O)[C@H](Cc1ccc(O)cc1)NC(=O)[C@@H]1CCCN1C(=O)CNC(=O)[C@H](CCC(=O)O)NC(=O)[C@H](CC(=O)O)NC(=O)[C@H](CCCCN)NC(=O)[C@H](CCCCN)NC(=O)[C@H](CCC(=O)O)NC(=O)[C@H](C)N)C(=O)N[C@@H](CCC(=O)O)C(=O)N[C@@H](Cc1cnc[nH]1)C(=O)N[C@@H](Cc1ccccc1)C(=O)N[C@@H](CCCNC(=N)N)C(=O)N[C@@H](Cc1c[nH]c2ccccc12)C(=O)NCC(=O)N[C@@H](CO)C(=O)N1CCC[C@H]1C(=O)N1CCC[C@H]1C(=O)N[C@@H](CCCCN)C(=O)N[C@@H](CC(=O)O)C(=O)O | · | · | 0% | ·
Cc1ccc(S(=O)(=O)C/N=C(/NC(=S)N(c2ccccc2)c2ccccc2)c2ccccc2)cc1 | -14 | -56* | -1% | 4%
Cc1ccc(-c2csc3n[nH]c(=S)n23)cc1 | -2 | -100* | -1% | 1%
Cc1cc(C(=O)NCCCN2CCN(c3cc(Cl)ccc3C)CC2)n(-c2ccccc2)n1 | -12 | -65* | -5% | 0%
CC[C@H](C)[C@@H](CO)NC(=O)[C@H]1O[C@@H](n2ccc(=O)[nH]c2=O)[C@H](O)[C@@H]1O | -15 | -105* | -2% | -1%
Cc1cc(C)cc(C(=O)NC(=S)Nc2ccc(Cc3ccncc3)cc2)c1 | -7 | ? | -1% | 0%
COc1cccc(C(=O)NCC2Cc3cccc(-c4nc(C)cnc4C)c3O2)c1OC (centres undefined) | · | · | 9% | ·
Cc1cnc2c(C)cccc2c1C | · | · | -3% | ·
O=C(CCn1c(=O)c2cccn2c2cccnc21)NCCCN1CCN(c2ccc(F)cc2)CC1 | -4 | -67* | -4% | 0%
O=C(c1ccc2c(c1)N(Cc1ccc(F)cc1)C(=O)c1ccccc1S2=O)N1CCC(Cc2ccccc2)CC1 (centres undefined) | 2 | · | -3% | 1%
Cc1ccc(NC(=S)NC2CC3CCCC(C2)N3Cc2ccco2)cc1 (centres undefined) | -36 | -14 | 0% | 2%
OC1(c2cccc(C(F)(F)F)c2)CCN(c2ncnc3c2[nH]c2ccc(F)cc23)CC1 | 40* | -25 | -18% | -3%
CCc1ccccc1NCc1nnc2n1CCCCC2 | 2 | · | -6% | -1%
COc1ccc(Cl)cc1-c1cc2c(c(OC)c1)OCCN(Cc1cccn1-c1nccs1)C2 | · | · | -4% | ·
COC(=O)[C@@H]1CCCN1C(=O)c1c(OC)cc(=O)n2c1CCN(Cc1ccc(C)o1)CC2 | · | · | 1% | ·
Cc1ccc(C(=O)N2CCC3(CC2)Oc2ccc(Cl)cc2C(=O)C32CC(c3cccnc3)=NO2)s1 (centres undefined) | -29 | -21 | -1% | 0%
CC(=O)Nc1ccc(OCC(O)CN2CCN(c3ccc(Cl)cc3)CC2)cc1 (centres undefined) | 3 | -72* | -5% | 0%
CC(C)COc1cccc(-c2cc(C(=O)N/N=C/c3ccncc3)c3ccccc3n2)c1 | 34* | 66 | 6% | 0%
Cc1c(I)c(=O)n(-c2ccccc2)n1C | -1 | · | -3% | ·
CC(C)c1nnc(NC(=O)C2CCCCC2)s1 | -1 | 17 | 4% | 4%
Cc1ccc(C(C)C)c(OCCCN2CCc3ccccc3C2)c1 | -20 | -85* | -2% | 4%
CCN(CCCNC(=O)CN1C(=O)COc2ccc(S(=O)(=O)N3CCC(C)CC3)cc21)Cc1ccccc1 | -18 | -74* | -3% | -1%
O=C(CC(=O)c1ccccn1)c1ccccc1 | 8 | ? | -1% | 7.9µM*
FCCCOc1ccc(CN2CCN(c3ccccc3F)CC2)cc1 | -3 | -60* | -5% | 3%
SMILES | DRD3 agonist | D3 antag | Glioma ERSR ind | Nrf2 ARE act
O=C(NNC(=S)Nc1cccc(C(F)(F)F)c1)c1cccc(Cl)c1 | 44* | 6 | -4% | 3%
Cc1ccccc1C(=O)NC(=S)Nc1ccc(S(=O)(=O)N(C)c2ccccc2)cc1 | 3 | -25 | -5% | 0%
CCOC(=O)c1c(CN(C)C)oc2cc(CN(C)C)c(O)c(CSc3ccccc3)c12 | -21 | -59* | -5% | 5%
CN1CCCN(Cc2nc(-c3ccc(Cl)cc3)no2)CC1 | 2 | -10 | 2% | 2%
COc1cccc(N(C(=O)c2ccco2)c2nc(-c3sc(NC(=O)c4ccco4)nc3C)cs2)c1 | 32* | 77 | 0% | 7%
COc1cccc(N2CCN(CC(=O)Nc3nnc(-c4ccccc4)s3)CC2)c1 | 1 | 12 | -5% | 2%
COc1ccc(C(C[N+](=O)[O-])c2c(-c3ccccc3)cc3ccccn23)cc1OC (centres undefined) | -7 | ? | 0% | 7%
COc1ccc(OC)c(NC(=O)Nc2cccc3ccccc23)c1 | -16 | -57* | -2% | 0%
Cc1cc(C)c2cccc(NC(=S)NC(=O)c3ccccc3)c2n1 | -2 | -7 | 0% | ?
Cc1ccc(N/N=C(/Sc2nnnn2-c2ccccc2)C(=O)c2ccccc2)cc1 | -1 | -18 | -3% | 7%
O=C(O)c1ccc(NC(=O)c2cc3c([nH]c2=O)CCCC3=O)cc1 | · | · | -1% | ·
CS(=O)(=O)c1nc(-c2ccc(F)cc2)cc(C(F)(F)F)n1 | -15 | -79* | -15% | ?
CCC(=O)Nc1ccc(-c2nnc(SCc3ccccc3)n2C)cc1 | · | · | -3% | ·
COc1ccc(CNS(=O)(=O)c2ccc(C3CNC(=O)C3)cc2)cc1 (centres undefined) | 3 | -142* | -2% | 0%
COc1ccc(OC)c(CN2CCN(Cc3ccc(OC)c(OC)c3OC)CC2)c1 | -5 | ? | -3% | -1%
Cc1c(OCC(=O)NCC(O)c2ccccc2)ccc2c(-c3ccccc3)cc(=O)oc12 (centres undefined) | 33* | 35 | 1% | 6%
O=C(Nc1c(Cl)cc([N+](=O)[O-])cc1Cl)c1cc(Cl)cc(Cl)c1O | · | · | 15% | ·
CCOc1ccc(C(=O)N2CCN(Cc3ccccc3)CC2)cc1 | -19 | ? | -2% | -1%
COc1ccc(CC(=O)NC(C)c2nnc(SCC(=O)c3ccc(Br)cc3)n2C)cc1 (centres undefined) | 10 | -56* | 5% | 18%
CC(C)NC(=O)[C@@H]1C[C@@H](Sc2ccccn2)CN1C1CCN(C)CC1 | · | · | -3% | ·
Cc1sc(NC(=O)/C=C/C(=O)O)c(C(N)=O)c1-c1ccc(C(C)(C)C)cc1 | -7 | ? | 5% | 13µM*
COc1ccc(OC)c(C2c3c(oc4ccc(C)cc4c3=O)C(=O)N2CCCN(C)C)c1 (centres undefined) | -4 | · | 0% | 7%
COC(=O)C1=C[C@@H](C(=O)OC)C2C3=C(C(=O)C24CCCCC4)[C@H](C)n2c(=O)n(-c4ccccc4)c(=O)n2[C@@H]3C1 (some centres undefined) | 35* | 28 | -4% | -1%
Cc1ccc(NC(=O)COC(=O)C2CC3C=CC2C3)cc1S(=O)(=O)N1CCCCC1 (centres undefined) | 47* | 1 | 2% | 4%
COc1ccccc1C#CC1=CC(=O)CC(C)(C)C1 | -6 | -17 | -2% | 14µM*
